The list shows a part of the results. Records with an inconclusive call do not appear. Activity calls are given as the source filed them. Calls come from the whole dose curve; as a rule, active = well fitted inhibition curve with a large enough effect; inconclusive = small, poorly fitted or top-dose-only effect; inactive = no such curve, though single readings can be large or run the other way.
Molecular target: 4'-phosphopantetheinyl transferase Sfp (Bacillus subtilis (strain 168)) (UniProt P39135)
Assay: qHTS Assay for Inhibitos of Bacillus subtilis Sfp phosphopantetheinyl transferase (PPTase): Chemistry Optimization Followup
Details: purified Sfp PPTase enzyme activity
From the text: The covalent attachment of a phosphopantetheinyl (4'-PP) arm to a variety of synthases and other proteins is a key posttranslational protein modification. The 4'-PP is installed on the proteins post-translationally from coenzyme A (CoA) on a conserved serine residue by action of phosphopantetheinyl transferase (PPTase) enzymes. Phosphopantetheinylation is essential for synthase activity, and removal of the PPTase gene precludes natural product synthesis in microorganisms, or in the case of fatty acid biosynthesis, renders the organism unviable. PPTase enzymes belong to a distinct structural superfamily. Within bacteria, these enzymes are grouped into two classes based upon primary structure, the AcpS-Type and Sfp-Type PPTases.
Sfp-type PPTases, corresponding to an activator of surfactin production in Bacillus subtilis, are responsible for modifying type I polyketide and nonribosomal peptide synthases of prokaryotes. Sfp-type PPTases are responsible for the activation of a variety of pathogen-associated virulence factors. Among these compounds are toxins such as mycolactone from Mycobacterium ulcerans, siderophores such as vibriobactin from Vibrio cholerae or mycobactin from Mycobacterium tuberculosis, as well as the mycolic acids which form the waxy cell wall of Mycobacteria. The biosyntheses of these natural products are considered attractive targets for drug design.
In search of small molecule Sfp-PPTase inhibitors, a fluorescence quenching assay was developed for detection of Bacillus subtilis Sfp-PPTase enzymatic activity in a miniaturized high-throughput format. The consensus ybbr acceptor peptide […] was N-terminally labeled with Black Hole Quencher-2 (BHQ-2) and used in combination with rhodamine-labeled coenzyme A as a co-substrate.
Inhibition of Sfp-PPTase was detected by recording the fluorescence intensity change over a 30-minute reaction period at a 525 nm excitation and 598 nm emission. Reagents were supplied by Michael Burkart and Timothy Foley, University of California at San Diego.
NIH Chemical Genomics Center [NCGC]
NIH Molecular Libraries Probe Centers Network [MLPCN]
Assay Submitter (PI): Michael Burkart, University of California, San Diego
3 uL of Sfp-PPTase enzyme (final concentration 15 nM) and 1 uL of substrate mixture (final concentration for rhodamine-CoA and BHQ-2-YbbR 5 uM and 12.5 uM, respectively) dispensed in columns 1, 2, 5 - 48. Columns 1 and 2 used to generate neutral control (uninhibited reaction)
Three uL of reagents, consisting of buffer (in columns 3 and 4 as negative control) and Sfp-PPTase (in columns 1, 2, 5 - 48) were dispensed into 1,536-well Greiner black solid bottom plate. Compounds (23 nL) were transferred via Kalypsys pintool equipped with 1,536-pin array. The plate was incubated for 15 min at room temperature, followed by the addition of 1 uL substrate to start the reaction. The plate was then centrifuged at 1000 rpm for 15 seconds, and the fluorescence intensity recorded on a ViewLux High-throughput CCD imager (Perkin-Elmer) using standard BODIPY optics (525 nm excitation and 598 nm emission). The plate was then incubated for 30 minutes, and a second read on the ViewLux was performed. The fluorescence intensity difference over the 30-minute period was used to calculate the respective reaction rate for each well.

Potency, active:
Cc1cc(C)nc(NC(=S)N2CCN(c3cccc(C(F)(F)F)c3)CC2)c1 1.67 µM, Cc1cc(C)nc(NC(=S)N2CCN(c3ccc(Cl)cc3C(F)(F)F)CC2)c1 2.96 µM, Cc1cc(C)nc(NC(=S)N2CCN(c3ccc4nonc4c3)CC2)c1 7.44 µM, Cc1ccc(N2CCN(C(=S)Nc3cc(C)ccn3)CC2)cc1 6.63 µM, Cc1cc(C)nc(NC(=S)N2CCN(c3ccc(Cl)cc3F)CC2)c1 1.87 µM, COc1ccnc(NC(=S)N2CCN(c3ncc(C(F)(F)F)cc3Cl)CC2)c1 2.64 µM, Cc1cc(C)nc(NC(=S)N2CCN(c3cccc(C#N)c3)CC2)c1 5.91 µM

Source: PubChem BioAssay AID540350 (National Center for Advancing Translational Sciences (NCATS), 2011)
